Screening data as filed in PubChem BioAssay.
Only some compounds are listed: those with a hit (about 19% of all), similar ones and a draw of the others.
Pf growth 48h – Primary qHTS for delayed death inhibitors of the malarial parasite plastid, 48 hour incubation. P. falciparum luciferase growth in erythrocytes, 48 h. Potency, µM (series often up to 28.7 µM), for inactives: at the highest dose activity change, negative = inhibition, actives largely listed as inhibitors. AID 504832, 2011. 5.9% of 310,000 active; further: potency means the concentration at half of the fitted maximal effect; on the % scale 0 is the no-effect control and ±100 the full control effect
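Cell-based growth assay: transgenic P. falciparum expressing firefly luciferase, cultured in red cells within RPMI 1640 containing 0.5% w/v Albumax, 24 mM bicarbonate and gentamycin. A drop in luciferase activity indicates inhibition.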
Cycloheximide cs – Cycloheximide Counterscreen for Small Molecule Inhibitors of Shiga Toxin | 12% of 300,000 active | max response, % | AID 2314, 2010 | cell reporter, cycloheximide protein synthesis inhibition counterscreen; in the data active means max response mostly above about 13%, no sharp cut-off; inactive means mostly below about 14%; further: read at 38.3 µM for the half of the compounds with a filed dose; 0% is about no effect
AMA1-RON2 inh – qHTS for Inhibitors of AMA1-RON; Towards Development of Antimalarial Drug Lead: Primary Screen | Plasmodium falciparum AMA1 (3D7) - RON2 peptide interaction | AlphaScreen AMA1-biotinylated RON2 peptide binding | Potency, µM (top dose mostly 58.2 µM), for the others: at the highest dose activity change, negative = inhibition, usual class: inhibitors | 0.2% of 360,000 active | AID 720542, 2013;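 further: potency means the concentration at half of the fitted maximal effect; 0% = vehicle wells and -100% = peptide control; nearly all actives have a fitted effect of over 45% in size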
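AMA1 (3D7) with his tag at 25 nM final met compounds first, then biotinylated RON2 peptide at 25 nM; detection used donor plus acceptor beads, 10 µg/mL apiece, read by AlphaScreen after 30 min at room temperature.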
SARS PLpro yeast – qHTS of Yeast-based Assay for SARS-CoV PLP; S. cerevisiae expressing SARS-CoV PLpro, growth rescue; Potency, µM (highest dose often 32.9 µM), for inactives: top-dose activity, positive = growth rescue, usual class: activators; 0.19% of 330,000 active; calls by dose curve; further: potency means the concentration at half of the fitted maximal effect; 0% is about no effect; nearly all actives have a fitted effect of over 55% in size
Pf growth 96h – Primary qHTS for delayed death inhibitors of the malarial parasite plastid, 96 hour incubation. P. falciparum luciferase reporter growth, 96 h. Potency, µM (titrated, usually from 28.7 µM), for inactives: at the top dose activity change, negative = inhibition, actives largely listed as inhibitors. 6.9% of 320,000 active. AID 504834, 2011; further: potency means the concentration at half of the fitted maximal effect; on the % scale 0 is the no-effect control and ±100 the full control effect
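Parasite growth measured via integrated firefly luciferase reporter in P. falciparum. Infected erythrocytes at 2% hematocrit, 0.05% parasitemia final were treated 96 hours at 37 C under 5% CO2, and luminescence was read.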
Shiga inhibitor – A qHTS for Small Molecule Inhibitors of Shiga Toxin; Vero cells, Shiga toxin protein synthesis inhibition reporter; 9.2% of 290,000 active; AID 2315, 2010; inhibition, % at 38.7 µM; in the data active means inhibition mostly above about 28%, no sharp cut-off; inactive means mostly below about 43%; further: 0% is about no effect
* marks the source's active call; other numbers are inactive results; i = inactive; ? = inconclusive; nt = no result given; [ ] = remark or other dose. Unless noted, the call rests on the fitted dose curve; in most records, active means well fitted curve in the direction sought with a large enough effect; inconclusive means small, poorly fitted or top-dose-only effect, or another doubt; inactive means no such curve, though single readings can be large; an effect the other way counts as inactive or inconclusive.

SMILES	Pf growth 48h	Cycloheximide cs	AMA1-RON2 inh	SARS PLpro yeast	Pf growth 96h	Shiga inhibitor
Cc1ccc(Cl)cc1N1CCN(C(=O)C2CCN(S(=O)(=O)c3cccnc3)CC2)CC1	nt	-4	0%	-1%	?	-6
C/C(CC(=O)Nc1ccc2c(c1)OCO2)=N\NC(=O)c1ccccc1N	?	59*	46%	0%	?	101*
COc1ccc(/C=C(\C#N)C(=O)Nc2cccc(C)n2)cc1	31%	25*	2%	8%	12%	36*
COc1cccc(C(=O)COC(=O)c2ccc(NC(=O)c3ccccc3)cc2)c1	nt	nt	10%	nt	nt	nt
Cc1nn(C)c(C(=O)N/N=C/c2cc3c(cc2Br)OCO3)c1Br	?	-2	6%	-9%	?	-4
O=c1cc(COc2ccc(Cl)c(Cl)c2)nc2sccn12	74%	20*	-14%	-2%	13%	6
COc1ccc(N=C(N)N=C(N)N)c(OC)c1	-4%	-1	21%	9%	10%	-10
CCc1nn(-c2ccccc2)c2c1-c1cc(OC)c(OC)cc1C1(N2)C(=O)Nc2ccccc21 (stereo not drawn)	nt	-2	-22%	4%	2.6µM*	-9
CCOC(=O)/C=C/C(=O)Nc1nccs1	?	15*	-5%	-47%	86%	19
Cn1ccnc1SCC(=O)c1ccc(Cl)cc1	227%	37*	-7%	-11%	30%	118*
CC1(C(=O)NCc2ccco2)Cc2c(-c3cccc(C(F)(F)F)c3)ccnc2O1 (stereo not drawn)	nt	nt	-11%	nt	nt	nt
Cc1ccc(NC(=S)NC(C)(C)C)c([N+](=O)[O-])c1	19%	26*	-3%	2%	?	25
O=C(O)c1cc2n(n1)C(C(F)(F)F)CC(C1CC1)N2 (stereo not drawn)	2.1µM*	-3	-9%	2%	52%	-8
O=C(O)c1ccc(NS(=O)(=O)c2cccc(C(=O)Nc3cccc(C(=O)O)c3)c2)cc1	nt	4	3%	-2%	54%	6
O=C(NCC1CCCO1)C(c1ccc(F)cc1)N(CCCN1CCOCC1)C(=O)c1ccc(-c2ccccc2)[nH]1 (stereo not drawn)	13µM*	-2	-14%	-2%	9%	-9
CC(C)(C)C(=O)OCOP(=O)(OCOC(=O)C(C)(C)C)C(C)(Oc1ccc(O)cc1)P(=O)(OCOC(=O)C(C)(C)C)OCOC(=O)C(C)(C)C	nt	16	nt	nt	nt	2
CCOC(=O)c1ccc(N/C(=N\S(=O)(=O)c2ccc(F)cc2F)c2ccccc2)cc1	?	1	2%	-23%	6.6µM*	-4
COc1ccc(C(=O)N/C(=C\c2ccco2)C(=O)OCc2ccco2)cc1	7%	34*	-26%	-2%	-15%	93*
CCOc1cc(N)c(Cl)cc1C(=O)NCC1CN(Cc2ccc(F)cc2)CCO1 (stereo not drawn)	7.6µM*	-4	9%	nt	6µM*	-2
CCC(C)NC(=O)c1cc2c(=O)[nH]c3ccc(C)cc3c2s1 (stereo not drawn)	?	-2	7%	-2%	36%	-3
CC(=O)N/N=C(\C)CC(=O)NC(C)(C)C	26%	-3	14%	-2%	3.7µM*	-9
O=c1cc(CNc2cc(Cl)ccc2Cl)nc2sccn12	22%	29*	-3%	-34%	10%	28
COc1ccc(Cl)cc1NC(=O)CN(C)CC(=O)Nc1cccc(S(=O)(=O)N2CCCC2)c1	?	nt	27%	0%	3.3µM*	nt
Cc1cccc(NC(=O)Cc2ccc(-c3ccccc3)cc2)n1	7%	5	-6%	-3%	66%	14
CCOC(=O)c1[nH]c2ccc(OC)cc2c1N=CN(C)C	7%	0	16%	0%	0.13µM*	-7
SMILES	Pf growth 48h	Cycloheximide cs	AMA1-RON2 inh	SARS PLpro yeast	Pf growth 96h	Shiga inhibitor
CC(c1nnc(SCC(=O)Nc2cccnc2Cl)n1Cc1ccccc1)N(C)C (stereo not drawn)	-6%	0	29%	0%	22%	-9
CCc1ccc(OCc2ccccc2C(=O)Nc2ccc3nc(C)cc(N)c3c2)cc1	nt	27	nt	nt	nt	35*
CCCC[C@@H]1CNC(=O)C(=O)N1CCCCC1CCCCC1	nt	nt	-14%	nt	nt	nt
NS(=O)(=O)c1ccc(CNC(=O)c2ccc(S(=O)(=O)NCc3ccco3)cc2)cc1	9%	nt	4%	2%	3%	nt
COc1ccc(C(=O)c2ccc(-c3ccc(OC)cc3)nc2)cc1	28%	-1	15%	2%	31%	27
CCCn1c(SCc2nc3ccccc3s2)n[nH]c1=O	381%	53*	-4%	-1%	i	90*
CC(=O)N(C)/C=C1\Sc2ccccc2C1=O	51%	17*	-2%	-10%	20%	42
S=C1NCCc2ccccc2C1c1ccccc1Cl (stereo not drawn)	13µM*	-4	16%	-35%	?	-5
Cc1ccc(-c2nc(N(C)C3CCN(C)CC3)c3ccccc3n2)cc1	nt	2	-14%	-6%	6.6µM*	-2
CC1=NN(c2nc(-c3ccc(F)cc3)cs2)C(=O)C1	6%	-1	53%	2%	37%	-15
COc1ccccc1C(=O)NCCC(=O)N(C)CC(=O)Nc1ccc(N2CCOCC2)cc1	0%	nt	4%	1%	13%	nt
Cc1ccc(S(=O)(=O)N2CCCC(C(=O)Nc3ccc(C(=O)O)cc3)C2)cc1Cl (stereo not drawn)	-24%	-2	-3%	0%	1%	1
CCOc1ccc(C2CC(c3c(O)n(C)c(=O)n(C)c3=O)=NN2)cc1 (stereo not drawn)	?	-2	61%	1%	15µM*	-1
O=C1NC[C@H](CCCCN2C[C@H](Cc3ccccc3)N(CCC3CCCCC3)C(=O)C2=O)N(Cc2ccccc2)C1=O	nt	nt	-2%	nt	nt	nt
c1ccc2c(c1)CCN(c1nc3cc4c(cc3s1)OCO4)C2	32%	40*	?	-15%	0%	97*
CCOC(=O)Nc1ccc2c(COC(=O)CNS(=O)(=O)c3cccc(Br)c3)cc(=O)oc2c1	36%	-1	7%	8%	64%	-3
COc1ccc(NC(C)=[N+](C)CCNS(=O)(=O)c2ccc(Cl)cc2)cc1Cl	?	16*	-17%	11%	?	21
COc1ccc(S(=O)(=O)N2CCN(C(=O)c3cc(C4CC4)nn3-c3ccccc3)CC2)cc1OC	nt	nt	-26%	-3%	nt	nt
CC(C)[C@H](NC(=O)[C@H](CCC(N)=O)NC(=O)CNC(=O)[C@@H]1CCCN1C(=O)[C@H](Cc1ccc(O)cc1)NC(=O)CN)C(=O)O	nt	-3	nt	nt	nt	7
COCCN(C(=O)c1cc(-c2ccco2)nc2ccccc12)c1c(N)n(Cc2ccccc2)c(=O)[nH]c1=O	nt	nt	-16%	1%	nt	nt
CN(C)S(=O)(=O)c1ccc(C(=O)NCCC(=O)N2CCCC2)cc1	46%	1	3%	0%	54%	-1
